{"source": "PubChem BioAssay (NCATS)", "note": "Inconclusive results are not listed. A call without a number means that no potency is given here. Active and inactive are the calls of the source. Calls follow the shape of the dose curve; as a rule, active = well fitted inhibition curve with a large enough effect; inconclusive = small, poorly fitted or top-dose-only effect; inactive = flat fitted curve, though single readings scatter. Potency is read from the fitted curve at half-maximal effect."}
{"test_system": "CP237", "assay": "qHTS profiling for inhibitors of Plasmodium falciparum proliferation (AID 504749); also: nearly all actives have a fitted effect of over 60% in size", "conditions": "P. falciparum in erythrocytes, SYBR Green DNA, 72 h; series mostly up to 28.7 µM", "outline": "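Each compound contacts P. falciparum-infected red blood cells for 72 h at 37 C; lysis buffer (Tris, EDTA, saponin, Triton X, SYBR Green I) is added and fluorescence measured next morning; values normalized to controls.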"}
{"smiles": "CCCCCCCCCCCCCCCC(=O)OC[C@H](O)[C@H]1OC[C@@H](O)[C@@H]1O", "Potency": "inactive"}
{"smiles": "CCCCC(=O)OCC(=O)[C@]1(O)Cc2c(O)c3c(c(O)c2[C@H](OC2CC(NC(=O)C(F)(F)F)C(O)C(C)O2)C1)C(=O)c1c(OC)cccc1C3=O", "note": "(stereo not given in full)", "Potency": "1580 nM (active)"}
{"smiles": "C[C@H]1OC(OC2C(O)[C@@H](O)C(OC3C(O)[C@@H](O)C(O)O[C@@H]3CO)O[C@@H]2CO)[C@H](O)C(O)C1N[C@H]1C=C(CO)[C@@H](O)[C@H](O)C1O", "note": "(stereo not given in full)", "Potency": "inactive"}
{"smiles": "CCN(CC)CC(=O)Nc1c(C)cc(C)cc1C", "Potency": "inactive"}
{"smiles": "CC(=O)N[C@H]1[C@H](O[C@@H]2c3ccc(c(Cl)c3)Oc3cc4cc(c3O[C@@H]3O[C@H](CO)[C@@H](O)[C@H](O)C3C)Oc3ccc(cc3Cl)C[C@H]3NC(=O)[C@@H](N)c5ccc(O)c(c5)Oc5cc(O)cc(c5)[C@H](NC3=O)C(=O)N[C@H]4C(=O)N[C@H]3C(=O)N[C@@H]2C(=O)N[C@@H](C(=O)O)c2cc(O)cc(O[C@H]4O[C@H](CO)[C@@H](O)C(O)[C@@H]4O)c2-c2cc3ccc2O)O[C@H](CO)[C@@H](O)[C@@H]1O", "note": "(stereo not given in full)", "Potency": "inactive"}
{"smiles": "NC(=O)c1ncn(C2OC(CO)C(O)C2O)c1N", "note": "(stereo not given)", "Potency": "inactive"}
{"smiles": "C[C@H]1[C@@H](OC(=O)CCC(=O)O)OC2OC3(C)CC[C@H]4[C@H](C)CC[C@@H]1[C@@]24OO3", "note": "(stereo not given in full)", "Potency": "6.3 nM (active)"}
{"smiles": "CC1(Cn2ccnn2)[C@H](C(=O)O)N2C(=O)C[C@H]2S1(=O)=O", "note": "(stereo not given in full)", "Potency": "inactive"}
{"smiles": "CN(C)CC/C=C1\\c2ccccc2COc2ccc(CC(=O)O)cc21", "Potency": "inactive"}
{"smiles": "CCCC(=O)O[C@]1(C(=O)COC(C)=O)CC[C@H]2C3C[C@H](F)C4=CC(=O)C=CC4(C)[C@@]3(F)[C@@H](O)CC21C", "note": "(stereo not given in full)", "Potency": "inactive"}
{"smiles": "OCCN1CC(O)C(O)C(O)C1CO", "note": "(stereo not given)", "Potency": "inactive"}
{"smiles": "COc1cc2c(cc1O)CCN[C@@]21CS[C@H]2c3c(OC(C)=O)c(C)c4c(c3C(COC1=O)N1C2C2c3c(cc(C)c(OC)c3O)CC([C@@H]1O)N2C)OCO4", "note": "(stereo not given in full)", "Potency": "0.9 nM (active)"}
{"smiles": "CC(CCC(=O)O)C1CCC2C3C(=O)C[C@@H]4CC(=O)CC[C@@]4(C)C3CC(=O)[C@]12C", "note": "(stereo not given in full)", "Potency": "inactive"}
{"smiles": "C[n+]1c2cc(N)ccc2cc2ccc(N)cc21", "Potency": "282 nM (active)"}
{"smiles": "O=C(OC[C@@H]1O[C@@](O)(COC(=O)c2cccnc2)[C@H](OC(=O)c2cccnc2)[C@H]1OC(=O)c1cccnc1)c1cccnc1", "Potency": "inactive"}
{"smiles": "O=[N+]([O-])O[C@H]1CO[C@H]2[C@@H]1OC[C@H]2O", "Potency": "inactive"}
{"smiles": "COc1cccc(OC)c1C(=O)NC1C(=O)N2C1SC(C)(C)C2C(=O)O", "note": "(stereo not given)", "Potency": "inactive"}
{"smiles": "NC[C@@H]1O[C@H](OC2[C@@H](CO)O[C@@H](OC3[C@H](O)[C@H](N)C[C@H](N)[C@H]3OC3O[C@H](CO)[C@@H](O)[C@H](O)[C@@H]3N)[C@H]2O)C(N)[C@H](O)[C@@H]1O", "note": "(stereo not given in full)", "Potency": "inactive"}
{"smiles": "Cc1ccc(S(=O)(=O)NC(=O)NC(C)Cc2ccccc2)cc1", "note": "(stereo not given)", "Potency": "inactive"}
{"smiles": "OCCOC[C@H]1O[C@H](OCCO)[C@H](OCCO)[C@@H](OCCO)[C@@H]1OCCO", "note": "(tested in a mixture with another compound)", "Potency": "inactive"}
{"smiles": "C[S+](C)CC[C@H](N)C(=O)O", "Potency": "inactive"}
{"smiles": "CC[C@@H]1/C=C(\\C)C[C@H](C)C[C@H](OC)[C@H]2O[C@@](O)(C(=O)C(=O)N3CCCC[C@H]3C(=O)O[C@H](/C(C)=C/[C@@H]3CC[C@H](Cl)[C@H](OC)C3)[C@H](C)[C@@H](O)CC1=O)[C@H](C)C[C@@H]2OC", "Potency": "inactive"}
{"smiles": "NC(=O)C1CC2(NC(=O)NC2=O)c2cc(F)ccc2O1", "note": "(stereo not given)", "Potency": "inactive"}
{"smiles": "CN1[C@@H]2CC[C@@H]1CC(OC(=O)[C@H](CO)c1ccccc1)C2", "note": "(stereo not given in full)", "Potency": "inactive"}
{"smiles": "CC[C@@]1(O)C[C@H](O[C@H]2C[C@@H](N(C)C)[C@@H](O[C@H]3C[C@@H](O)[C@@H](O[C@H]4CCC(=O)[C@@H](C)O4)[C@@H](C)O3)[C@@H](C)O2)c2c(cc3c(c2O)C(=O)c2c(O)cccc2C3=O)[C@H]1C(=O)OC", "Potency": "35.5 nM (active)"}
{"smiles": "CCCCCCCCCCCC(=O)OCC(O)C1OCC(O)C1O", "note": "(stereo not given)", "Potency": "inactive"}
{"smiles": "C/C1=C2/[N-]C(C(CC(N)=O)[C@@]2(C)CCC(=O)NCC(C)OP(=O)([O-])O[C@H]2[C@@H](O)[C@@H](n3cnc4cc(C)c(C)cc43)O[C@@H]2CO)[C@]2(C)N=C(/C(C)=C3N=C(/C=C4N=C1C(CCC(N)=O)C\\4(C)C)[C@@H](CCC(N)=O)[C@]\\3(C)CC(N)=O)[C@@H](CCC(N)=O)[C@]2(C)CC(N)=O.CC(=O)O.[Co]", "note": "(stereo not given in full)", "Potency": "inactive"}
{"smiles": "CC1(C)OC[C@@H]2O[C@@]3(C(=O)O)OC(C)(C)O[C@@H]3[C@@H]2O1", "Potency": "inactive"}
{"smiles": "Cc1ccccc1N1C(=O)c2cc(N)ccc2N/C1=C\\F", "Potency": "inactive"}
{"smiles": "CCC(C(=O)O)C1OC(C(C)C(O)C(C)C(=O)C(CC)C2OC3(C=CC(O)C4(CCC(C)(C5CCC(O)(CC)C(C)O5)O4)O3)C(C)CC2C)C(C)CC1C", "note": "(stereo not given)", "Potency": "56.2 nM (active)"}
{"smiles": "O=C1C(I)=CC(=C(c2cc(I)c(O)c(I)c2)c2ccccc2C(=O)O)C=C1I", "Potency": "inactive"}
{"smiles": "NC(=O)NC(CCC(=O)O)C(=O)O", "note": "(stereo not given)", "Potency": "inactive"}
{"smiles": "COC1CC2CCC(C)[C@](O)(O2)C(=O)C(=O)N2CCCCC2C(=O)OC(C(C)CC2CCC(O)C(OC)C2)CC(=O)C(C)/C=C(/C)C(O)C(OC)C(=O)C(C)CC(C)C=CC=C/C=C\\1C", "note": "(stereo not given in full)", "Potency": "2820 nM (active)"}
{"smiles": "CC(=O)OCC(=O)[C@@]1(O)CCC2C3C[C@H](C)C4=CC(=O)C=CC4(C)C3C(O)CC21C", "note": "(stereo not given in full)", "Potency": "inactive"}
{"smiles": "CN[C@H](C)CCC=C(C)C", "Potency": "199 nM (active)"}
{"smiles": "CC1(C)C2CC[C@]1(C)[C@@H](O)C2", "Potency": "inactive"}
{"smiles": "OCC1O[C@H](Oc2ccc(O)cc2)C(O)C(O)C1O", "note": "(stereo not given in full)", "Potency": "inactive"}
{"smiles": "Nc1nc(F)nc2c1ncn2[C@@H]1O[C@H](CO)[C@@H](O)[C@H]1O", "Potency": "inactive"}
{"smiles": "CC1OC(OC2CCC3(C)C(CCC4C3CC(O)C3(C)C(C5=CC(=O)OC5)CCC43O)C2)CC(O)C1OC1CC(O)C(OC2CC(O)C(OC3OC(CO)C(O)C(O)C3O)C(C)O2)C(C)O1", "note": "(stereo not given)", "Potency": "inactive"}
{"smiles": "CC1OC(OCC2OC(Oc3c(-c4ccc(OCCO)c(OCCO)c4)oc4cc(OCCO)cc(O)c4c3=O)C(O)C(O)C2O)[C@@H](O)C(O)C1O", "note": "(stereo not given in full)", "Potency": "inactive"}
